Assay results: the supplement of paper PMC11732987, “Enantioselective OTUD7B fragment discovery through chemoproteomics screening and high-throughput optimisation” (Communications Chemistry, 2025)

Columns and labels:
Test in all cases: log2 ratio of Biotin-Ahx-Ub-VS probe labelling (fragment/DMSO); higher = less target engagement (more negative = stronger competition), active = hit call of the paper (q ≤ 0.05, log2 ratio ≤ -1)
Settings in all cases: compound concentration: 200 uM; treatment time: 3 h
USP34 = USP34 (UniProt Q70CQ2)
How it was run: (§1)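 Triplicate samples of HEK293T lysate, 495 µg each, received fragment at 200 µM or vehicle for 3 h, followed by Biotin-Ahx-Ub-VS (0.5 µM final) for 1 h. After NeutrAvidin enrichment of labelled DUBs and LysC/trypsin digestion, peptides were run by diaPASEF LC-MS/MS. The values are average log2 fragment/vehicle ratios from global-median-normalised Spectronaut label-free quantities, tested by unpaired t-test on proteins having ≥2 unique peptides.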

USP36 = target: T1, USP36 (UniProt Q9P275)
T1 sequence (whole entry): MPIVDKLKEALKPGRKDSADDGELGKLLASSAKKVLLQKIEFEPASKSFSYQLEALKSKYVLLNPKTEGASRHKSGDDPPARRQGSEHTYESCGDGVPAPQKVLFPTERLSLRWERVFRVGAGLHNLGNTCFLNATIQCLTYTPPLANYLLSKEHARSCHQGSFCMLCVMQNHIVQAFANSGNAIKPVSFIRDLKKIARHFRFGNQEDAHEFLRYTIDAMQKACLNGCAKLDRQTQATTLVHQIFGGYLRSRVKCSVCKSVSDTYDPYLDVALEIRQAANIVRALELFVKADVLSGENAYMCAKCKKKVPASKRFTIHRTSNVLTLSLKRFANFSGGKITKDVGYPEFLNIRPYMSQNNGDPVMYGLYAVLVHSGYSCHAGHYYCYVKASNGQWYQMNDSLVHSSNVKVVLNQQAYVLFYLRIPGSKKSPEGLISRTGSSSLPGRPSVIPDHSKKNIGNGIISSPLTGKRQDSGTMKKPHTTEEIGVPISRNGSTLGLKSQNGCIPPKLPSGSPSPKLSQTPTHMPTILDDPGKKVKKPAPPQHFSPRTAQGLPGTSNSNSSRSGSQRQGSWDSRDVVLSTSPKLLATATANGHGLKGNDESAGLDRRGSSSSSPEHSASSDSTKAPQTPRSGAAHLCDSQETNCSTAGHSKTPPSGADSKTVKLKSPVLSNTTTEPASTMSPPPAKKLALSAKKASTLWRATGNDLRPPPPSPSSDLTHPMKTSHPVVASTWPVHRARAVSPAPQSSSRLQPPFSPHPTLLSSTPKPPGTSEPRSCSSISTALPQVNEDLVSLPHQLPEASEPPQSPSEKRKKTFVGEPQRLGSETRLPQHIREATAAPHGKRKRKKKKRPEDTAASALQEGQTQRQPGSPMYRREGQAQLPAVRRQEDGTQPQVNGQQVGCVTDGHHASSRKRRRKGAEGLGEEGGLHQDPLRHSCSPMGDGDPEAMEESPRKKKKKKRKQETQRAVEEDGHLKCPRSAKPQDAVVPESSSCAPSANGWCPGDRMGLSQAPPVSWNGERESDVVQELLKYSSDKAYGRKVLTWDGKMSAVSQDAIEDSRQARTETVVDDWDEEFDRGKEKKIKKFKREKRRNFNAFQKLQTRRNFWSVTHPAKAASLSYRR
How it was run: as §1

USP38 = target: T2, USP38 (UniProt Q8NB14)
T2 sequence (whole entry): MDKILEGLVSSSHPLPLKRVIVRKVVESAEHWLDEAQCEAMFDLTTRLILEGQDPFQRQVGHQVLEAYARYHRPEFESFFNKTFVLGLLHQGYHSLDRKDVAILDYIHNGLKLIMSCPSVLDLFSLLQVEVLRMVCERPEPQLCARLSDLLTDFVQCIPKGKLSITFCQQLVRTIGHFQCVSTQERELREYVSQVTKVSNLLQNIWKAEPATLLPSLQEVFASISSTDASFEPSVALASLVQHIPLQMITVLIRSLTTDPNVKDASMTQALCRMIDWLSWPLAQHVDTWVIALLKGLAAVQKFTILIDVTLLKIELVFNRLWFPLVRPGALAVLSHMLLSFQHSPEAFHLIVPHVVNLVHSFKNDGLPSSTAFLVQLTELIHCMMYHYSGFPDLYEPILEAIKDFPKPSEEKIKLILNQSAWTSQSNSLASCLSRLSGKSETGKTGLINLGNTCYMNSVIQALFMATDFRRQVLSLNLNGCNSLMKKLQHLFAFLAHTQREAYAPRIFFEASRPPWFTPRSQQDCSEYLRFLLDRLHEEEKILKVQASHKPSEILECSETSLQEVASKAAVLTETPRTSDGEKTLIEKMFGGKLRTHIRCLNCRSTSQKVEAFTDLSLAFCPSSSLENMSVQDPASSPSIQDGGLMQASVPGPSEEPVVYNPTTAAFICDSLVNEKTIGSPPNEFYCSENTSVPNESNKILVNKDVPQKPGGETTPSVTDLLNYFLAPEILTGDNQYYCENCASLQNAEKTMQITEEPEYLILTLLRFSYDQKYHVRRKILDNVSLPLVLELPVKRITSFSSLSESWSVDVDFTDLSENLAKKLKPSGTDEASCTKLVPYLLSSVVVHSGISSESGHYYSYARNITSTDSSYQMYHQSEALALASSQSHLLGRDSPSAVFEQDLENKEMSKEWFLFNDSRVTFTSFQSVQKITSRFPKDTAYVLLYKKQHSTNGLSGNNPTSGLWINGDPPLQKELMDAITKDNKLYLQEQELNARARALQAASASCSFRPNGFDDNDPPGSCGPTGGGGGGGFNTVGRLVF
How it was run: as §1

USP39 = target: T3, USP39 (UniProt Q53GS9)
T3 sequence (whole entry): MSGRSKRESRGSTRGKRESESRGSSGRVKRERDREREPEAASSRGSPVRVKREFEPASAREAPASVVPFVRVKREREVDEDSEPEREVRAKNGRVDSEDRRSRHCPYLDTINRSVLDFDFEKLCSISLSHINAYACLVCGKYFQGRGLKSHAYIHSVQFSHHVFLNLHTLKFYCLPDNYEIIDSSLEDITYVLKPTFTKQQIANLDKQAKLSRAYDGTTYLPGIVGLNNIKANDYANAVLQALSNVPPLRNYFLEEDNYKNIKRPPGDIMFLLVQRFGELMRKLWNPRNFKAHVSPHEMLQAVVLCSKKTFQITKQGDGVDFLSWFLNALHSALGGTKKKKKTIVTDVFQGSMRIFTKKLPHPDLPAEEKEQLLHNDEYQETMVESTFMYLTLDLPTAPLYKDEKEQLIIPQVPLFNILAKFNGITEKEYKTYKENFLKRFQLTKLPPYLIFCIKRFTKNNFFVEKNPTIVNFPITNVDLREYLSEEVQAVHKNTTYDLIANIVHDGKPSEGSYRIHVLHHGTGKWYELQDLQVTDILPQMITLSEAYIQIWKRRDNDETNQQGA
How it was run: as §1

USP4 = target: T4, USP4 (UniProt Q13107)
T4 sequence (whole entry): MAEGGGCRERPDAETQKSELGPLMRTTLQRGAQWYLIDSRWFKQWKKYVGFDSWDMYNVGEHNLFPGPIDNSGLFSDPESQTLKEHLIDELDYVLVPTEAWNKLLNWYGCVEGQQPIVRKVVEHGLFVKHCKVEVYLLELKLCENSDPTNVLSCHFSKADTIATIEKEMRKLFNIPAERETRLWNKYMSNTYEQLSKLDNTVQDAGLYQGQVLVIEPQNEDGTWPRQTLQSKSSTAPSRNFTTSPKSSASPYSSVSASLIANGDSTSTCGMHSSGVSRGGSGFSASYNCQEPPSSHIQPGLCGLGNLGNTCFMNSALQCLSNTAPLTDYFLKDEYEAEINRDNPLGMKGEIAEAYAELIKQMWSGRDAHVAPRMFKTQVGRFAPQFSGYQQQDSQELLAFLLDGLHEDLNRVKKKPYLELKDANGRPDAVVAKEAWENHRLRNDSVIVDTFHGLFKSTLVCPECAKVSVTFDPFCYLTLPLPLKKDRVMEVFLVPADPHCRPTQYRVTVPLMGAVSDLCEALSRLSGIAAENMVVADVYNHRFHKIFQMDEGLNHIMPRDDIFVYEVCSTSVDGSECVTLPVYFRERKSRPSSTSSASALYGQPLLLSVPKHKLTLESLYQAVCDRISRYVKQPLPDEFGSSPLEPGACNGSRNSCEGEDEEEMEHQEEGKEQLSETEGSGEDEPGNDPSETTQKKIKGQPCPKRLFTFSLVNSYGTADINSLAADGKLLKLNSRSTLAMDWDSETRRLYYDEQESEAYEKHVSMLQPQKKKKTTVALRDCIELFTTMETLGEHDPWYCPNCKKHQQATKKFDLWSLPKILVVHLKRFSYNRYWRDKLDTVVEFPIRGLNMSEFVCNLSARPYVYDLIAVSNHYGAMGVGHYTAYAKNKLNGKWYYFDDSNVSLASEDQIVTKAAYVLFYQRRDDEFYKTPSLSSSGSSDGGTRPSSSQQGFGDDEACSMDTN
How it was run: as §1

Measured: log2 ratio of Biotin-Ahx-Ub-VS probe labelling

Chain of USP34 (Q70CQ2 whole entry, the tested form may be a part): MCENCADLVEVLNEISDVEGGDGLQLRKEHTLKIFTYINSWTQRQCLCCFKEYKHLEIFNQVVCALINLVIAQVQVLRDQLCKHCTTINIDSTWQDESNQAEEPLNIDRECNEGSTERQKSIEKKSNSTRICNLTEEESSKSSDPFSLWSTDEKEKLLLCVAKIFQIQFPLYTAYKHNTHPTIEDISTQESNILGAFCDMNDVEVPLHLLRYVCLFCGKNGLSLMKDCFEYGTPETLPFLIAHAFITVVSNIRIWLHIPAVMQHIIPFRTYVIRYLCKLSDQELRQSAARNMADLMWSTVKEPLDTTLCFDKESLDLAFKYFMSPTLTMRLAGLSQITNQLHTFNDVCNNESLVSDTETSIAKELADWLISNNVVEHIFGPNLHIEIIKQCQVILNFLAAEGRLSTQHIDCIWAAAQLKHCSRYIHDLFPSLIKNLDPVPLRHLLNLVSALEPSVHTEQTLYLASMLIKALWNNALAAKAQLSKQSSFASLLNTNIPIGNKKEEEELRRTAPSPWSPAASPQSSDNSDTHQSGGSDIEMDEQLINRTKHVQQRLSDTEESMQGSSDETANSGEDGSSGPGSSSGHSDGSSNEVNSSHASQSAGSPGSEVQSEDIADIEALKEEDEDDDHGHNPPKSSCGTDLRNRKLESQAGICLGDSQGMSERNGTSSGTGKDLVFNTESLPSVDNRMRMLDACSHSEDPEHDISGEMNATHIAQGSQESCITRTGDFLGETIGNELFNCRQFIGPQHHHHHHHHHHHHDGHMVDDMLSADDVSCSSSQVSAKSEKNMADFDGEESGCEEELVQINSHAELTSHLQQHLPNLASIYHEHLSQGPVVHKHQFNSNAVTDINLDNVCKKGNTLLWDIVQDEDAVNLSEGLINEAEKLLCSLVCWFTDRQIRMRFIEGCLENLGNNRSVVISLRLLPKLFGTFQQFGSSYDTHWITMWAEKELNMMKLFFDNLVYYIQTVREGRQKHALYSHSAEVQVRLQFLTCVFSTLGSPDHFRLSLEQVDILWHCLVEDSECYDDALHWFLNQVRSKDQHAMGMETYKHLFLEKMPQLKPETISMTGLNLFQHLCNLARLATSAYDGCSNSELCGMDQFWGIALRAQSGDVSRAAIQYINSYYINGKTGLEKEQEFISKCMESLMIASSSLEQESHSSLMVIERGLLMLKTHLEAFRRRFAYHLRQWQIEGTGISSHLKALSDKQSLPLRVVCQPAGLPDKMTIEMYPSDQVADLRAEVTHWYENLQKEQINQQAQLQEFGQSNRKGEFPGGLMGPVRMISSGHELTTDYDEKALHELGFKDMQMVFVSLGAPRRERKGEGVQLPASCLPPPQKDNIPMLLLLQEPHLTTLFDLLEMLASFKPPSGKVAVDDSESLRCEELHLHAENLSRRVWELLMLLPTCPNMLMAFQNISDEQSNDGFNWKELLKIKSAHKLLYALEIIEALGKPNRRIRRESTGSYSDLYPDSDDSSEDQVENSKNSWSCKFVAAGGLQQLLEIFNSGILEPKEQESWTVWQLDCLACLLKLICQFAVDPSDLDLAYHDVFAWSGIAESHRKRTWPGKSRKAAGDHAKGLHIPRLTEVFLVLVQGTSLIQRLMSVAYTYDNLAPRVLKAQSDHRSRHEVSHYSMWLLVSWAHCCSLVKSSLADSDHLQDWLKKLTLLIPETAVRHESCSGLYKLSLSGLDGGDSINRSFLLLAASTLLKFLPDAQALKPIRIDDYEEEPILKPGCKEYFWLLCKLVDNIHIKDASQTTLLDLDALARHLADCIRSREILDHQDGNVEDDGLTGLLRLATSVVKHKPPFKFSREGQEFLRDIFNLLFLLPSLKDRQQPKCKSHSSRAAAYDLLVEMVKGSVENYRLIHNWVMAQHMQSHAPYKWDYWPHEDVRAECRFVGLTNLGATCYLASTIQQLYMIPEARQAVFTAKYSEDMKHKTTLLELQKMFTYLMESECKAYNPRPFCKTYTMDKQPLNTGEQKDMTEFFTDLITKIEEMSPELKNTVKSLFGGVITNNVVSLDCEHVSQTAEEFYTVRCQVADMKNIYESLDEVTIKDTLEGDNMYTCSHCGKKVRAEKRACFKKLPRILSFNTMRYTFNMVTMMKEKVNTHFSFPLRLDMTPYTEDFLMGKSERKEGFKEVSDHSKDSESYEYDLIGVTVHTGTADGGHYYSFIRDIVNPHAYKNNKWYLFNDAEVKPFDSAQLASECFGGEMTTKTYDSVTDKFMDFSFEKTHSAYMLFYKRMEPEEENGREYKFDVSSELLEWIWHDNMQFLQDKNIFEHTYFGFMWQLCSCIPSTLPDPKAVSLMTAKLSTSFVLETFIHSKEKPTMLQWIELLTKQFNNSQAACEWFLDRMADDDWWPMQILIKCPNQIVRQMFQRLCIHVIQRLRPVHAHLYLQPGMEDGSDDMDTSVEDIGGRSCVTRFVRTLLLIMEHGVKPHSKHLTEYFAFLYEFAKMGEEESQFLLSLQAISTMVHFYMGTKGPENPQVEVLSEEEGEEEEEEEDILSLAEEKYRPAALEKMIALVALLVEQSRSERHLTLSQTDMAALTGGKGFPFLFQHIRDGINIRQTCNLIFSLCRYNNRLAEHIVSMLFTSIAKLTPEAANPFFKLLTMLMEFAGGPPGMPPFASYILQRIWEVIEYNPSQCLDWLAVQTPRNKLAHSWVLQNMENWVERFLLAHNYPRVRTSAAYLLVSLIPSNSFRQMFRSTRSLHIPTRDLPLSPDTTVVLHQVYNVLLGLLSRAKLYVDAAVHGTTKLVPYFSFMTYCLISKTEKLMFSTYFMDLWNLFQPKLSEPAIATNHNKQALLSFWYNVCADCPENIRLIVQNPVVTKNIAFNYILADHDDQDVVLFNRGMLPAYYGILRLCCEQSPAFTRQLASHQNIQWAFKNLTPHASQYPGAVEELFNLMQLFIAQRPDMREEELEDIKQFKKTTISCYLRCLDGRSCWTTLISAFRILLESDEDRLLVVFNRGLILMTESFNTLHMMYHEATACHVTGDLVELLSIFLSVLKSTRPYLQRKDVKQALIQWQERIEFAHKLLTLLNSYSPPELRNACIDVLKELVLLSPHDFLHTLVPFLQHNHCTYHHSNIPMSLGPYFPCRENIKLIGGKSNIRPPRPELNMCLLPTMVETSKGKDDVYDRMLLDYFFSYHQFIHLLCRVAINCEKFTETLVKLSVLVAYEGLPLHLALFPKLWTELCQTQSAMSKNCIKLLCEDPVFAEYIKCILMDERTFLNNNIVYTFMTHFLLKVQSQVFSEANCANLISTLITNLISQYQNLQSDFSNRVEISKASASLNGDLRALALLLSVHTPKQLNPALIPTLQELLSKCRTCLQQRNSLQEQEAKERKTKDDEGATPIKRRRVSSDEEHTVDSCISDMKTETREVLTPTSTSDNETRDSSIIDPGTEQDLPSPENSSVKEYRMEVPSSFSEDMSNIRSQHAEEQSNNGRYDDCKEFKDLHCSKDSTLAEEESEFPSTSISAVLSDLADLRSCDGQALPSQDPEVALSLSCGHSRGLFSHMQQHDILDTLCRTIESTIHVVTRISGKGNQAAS

O=C(CCl)N1CCC2(CCC(O)CC2)CC1
inactive: USP34 -0.363 | USP36 -0.0873 | USP38 0.139 | USP39 0.333 | USP4 0.123
